# Measurements: PubChem BioAssay (NCI)
# Compounds without any hit were thinned out: in the full panel of roughly 83,000, 20% have a hit.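 Testing used 96-well plates and a 48-hour single-concentration exposure. Example: -40 means 40% of the starting cells died.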 Unmarked numbers belong to inactive results. The source made the active and inactive calls. The calls were made as follows: active = growth percent below 10; inactive = the rest.
# System: A498 renal
# Assay: NCI-60 one-dose screen, 48 h (100 = growth as untreated, 0 = no growth, -100 = all killed)
# Conditions: 10 µM
row,Structure (SMILES),growth
1,COc1cc2cc(C(=O)N3C[C@@H](CCl)c4c3cc(OC(=O)N3CCN(C)[C@@H]5CSSC[C@@H]53)c3ccccc43)[nH]c2c(OC)c1OC,-22.4% (active)
2,COc1cc2cc(C(=O)N3C[C@@H](CCl)c4c3cc(OC(=O)N3CCN(C(=O)CCC(=O)N5CCN(C)CC5)[C@@H]5CSSC[C@@H]53)c3ccccc43)[nH]c2c(OC)c1OC,-10.8% (active)
3,COC(=O)c1ccc(-n2cc(CCCN(CCNc3ccnc4cc(Cl)ccc34)C(=O)CCC(=O)O[C@@H]3O[C@@H]4OC5(C)CC[C@H]6[C@H](C)CC[C@@H]([C@H]3C)[C@@]46OO5)nn2)cc1,100%
4,O=C([Se]C1C=CCCC1)c1ccc(C(=O)[Se]C2C=CCCC2)s1 (stereo not drawn),20.6%
5,O=C(/C=C/c1cccc(Br)c1)c1nc2ccccc2n1Cc1ccc(F)cc1,116%
6,CC[C@]12C=CCN3CC[C@@]4(c5ccc(OC)cc5N(C)[C@H]4[C@@](O)(C(=O)OC)[C@@H]1OC(=O)CCC[P+](c1ccc(C)cc1)(c1ccc(C)cc1)c1ccc(C)cc1)[C@@H]32,-88.6% (active)
7,O=C(NC([Se])=NC1CCCCC1)c1ccccc1,73.3%
8,O=C(/C=C/c1ccc(F)cc1)c1nc2ccccc2n1Cc1ccc(F)cc1,112%
9,O=C(/C=C/c1ccccc1)c1nc2ccccc2n1Cc1ccc(Br)cc1,51%
10,C=CC[Se]C(=O)c1cncc(C(=O)[Se]CC=C)c1,29.9%
11,COc1ccc(OC)c(/C=C/C(=O)c2nc3ccccc3n2Cc2ccc(F)cc2)c1,116%
12,O=C(/C=C/c1ccc(F)cc1)c1nc2ccccc2n1Cc1ccc(Br)cc1,58.6%
13,CC[C@]12C=CCN3CC[C@@]4(c5ccc(OC)cc5N(C)[C@H]4[C@@](O)(C(=O)OC)[C@@H]1OC(=O)CCCC[P+](c1ccc(C)cc1)(c1ccc(C)cc1)c1ccc(C)cc1)[C@@H]32,-90.9% (active)
14,CC(C)N=C([Se])NC(=O)c1cccs1,36.6%
15,CC1=C(CCC=NNC(N)=O)C2=C(C)C3(CC3)[C@@](C)(O)C(=O)C2=C1,-67.2% (active)
16,Cc1ccc2[nH]c(=S)n(-c3ccc(F)cc3)c(=O)c2c1,98.3%
17,C#CC[Se]C(=O)c1ccc2n[se]nc2c1,95.3%
18,CC1=C(COCCOC(=O)c2ccc(S(=O)(=O)F)cc2)C2=C(C)C3(CC3)[C@@](C)(O)C(=O)C2=C1,-16.9% (active)
19,CC12CCC3(CCC(=O)NCCCNc4ccnc5cc(Cl)ccc45)[C@@](C)(OO[C@]3(C)O1)O2,85.3%
20,O=C(/C=C/c1ccc(Br)cc1)c1nc2ccccc2n1Cc1ccc(Br)cc1,82.7%
21,COC(=O)CCn1c(-c2ccc(-n3cc(-c4ccc(O[C@H]5O[C@@H]6OC7(C)CC[C@H]8[C@H](C)CC[C@@H]([C@H]5C)[C@@]68OO7)cc4)nn3)cc2)nc2ccccc21,74.4%
22,CC1=C(C=O)C2=C(C)C3(CC3)[C@@](C)(O)C(=O)C2=C1,-30.3% (active)
23,N#C[Se]CC(=O)Nc1cccc(C(F)(F)F)c1,-69.6% (active)
24,CCC[Se]C(=O)c1ccc(C(=O)[Se]CCC)s1,-64.9% (active)
25,C[C@H]1[C@@H](CC(=O)N[C@@H](Cc2coc3ccccc23)B(O)O)O[C@@H]2OC3(C)CC[C@H]4[C@H](C)CC[C@@H]1[C@@]24OO3,36.6%
26,O=C(/C=C/c1ccco1)c1nc2ccccc2n1Cc1ccc(F)cc1,93.4%
27,COC(=O)C[C@](O)(CCC(C)C)C(=O)O[C@H]1C(OC)=C[C@@]23CCCN2CCc2cc4c(cc2[C@@H]13)OCO4,-19% (active)
28,C[C@H]1[C@H](OC(=O)CCC(=O)N(CCCc2cn(-c3ccc(C#N)cc3)nn2)CCNc2ccnc3cc(Cl)ccc23)O[C@@H]2OC3(C)CC[C@H]4[C@H](C)CC[C@@H]1[C@@]24OO3,110%
